Pf growth 48h: Primary qHTS for delayed death inhibitors of the malarial parasite plastid, 48 hour incubation; P. falciparum luciferase growth in erythrocytes, 48 h; Potency, µM (highest dose often 28.7 µM), without a hit: at the top dose activity change, negative = inhibition, usual class: inhibitors; 310,000 compounds, 5.9% hits; further: on the % scale 0 is the no-effect control and ±100 the full control effect
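Luciferase-expressing P. falciparum in infected erythrocytes (2% hematocrit, 0.1% parasitemia final) in RPMI 1640/0.5% Albumax were exposed to compound for 48 hours at 37 C, 5% CO2; growth read as luminescence.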
NS1 inh: qHTS Assay for Inhibitors of Influenza NS1 Protein Function. Potency, µM (top dose mostly 46.1 µM), for inactives: at the highest dose activity, positive = more growth. 270,000 compounds, 0.4% hits. AID 2326, 2010; calls by dose curve; further: actives are rising curves; nearly all actives have a fitted effect of over 50% in size
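Read-out: OD600 growth recovery of NS1-expressing budding yeast. Cells grown overnight at 30C in -URA glucose medium, washed, resuspended and diluted 1:100 in 2% galactose assay medium, pH 6.0. Same strain lacking NS1 served as positive control.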
SARS PLpro yeast: qHTS of Yeast-based Assay for SARS-CoV PLP; S. cerevisiae expressing SARS-CoV PLpro, growth rescue; 330,000 compounds, 0.19% hits; AID 485353, 2010; Potency, µM (series often up to 32.9 µM), for the others: top-dose activity, positive = growth rescue, actives largely listed as activators; calls by dose curve; further: 0% is about no effect; nearly all actives have a fitted effect of over 55% in size
Pf growth 96h: Primary qHTS for delayed death inhibitors of the malarial parasite plastid, 96 hour incubation. AID 504834, 2011. P. falciparum luciferase reporter growth, 96 h. Potency, µM (top dose mostly 28.7 µM), inactives show top-dose activity change, negative = inhibition, actives largely listed as inhibitors. 320,000 compounds, 6.9% hits; further: on the % scale 0 is the no-effect control and ±100 the full control effect
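Plates of compound plus infected erythrocytes (2% hematocrit, 0.05% parasitemia final) incubate 96 hours, 37 C, 5% CO2. Detection reagent added; reduced luminescence from the parasites' luciferase reporter flags inhibition.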
The depositor's hits bear a star; ? = inconclusive; nt = no result given; ! = not active in a repeat. This is a sample that favours compounds with a hit; in the whole collection about 10% have one here. Unless noted, the call rests on the fitted dose curve; in most records, active means well fitted inhibition curve with a large enough effect; inconclusive means small, poorly fitted or top-dose-only effect, or another doubt; inactive means no such curve, though single readings can be large or run the other way. Potency means the concentration at half of the fitted maximal effect.

SMILES	Pf growth 48h	NS1 inh	SARS PLpro yeast	Pf growth 96h
COc1ccccc1OCC(=O)NNC(=O)CSC(=S)N1CCCC1	?	nt	4%	-22%
Cc1ccc(S(=O)(=O)N2CCN(c3cccc(C)c3)CC2)cc1	20%	2%	6%	?
CCc1ccc(NC(=O)c2cc(S(=O)(=O)N3CCc4ccccc43)cn2C)cc1	?	27%	-8%	14%
COc1ccc(C(c2c(NC(C)=O)sc3c2CCCC3)N2CCN(CCO)CC2)cc1OC (stereo not drawn)	4.7µM*	nt	0%	?
COc1ccc(C(=O)c2c(C)n(CCN3CCOCC3)c3ccccc23)cc1	-15%	nt	nt	12µM*
CC(C)(C)n1nnnc1C(c1cccs1)N(Cc1ccccc1)Cc1cccnc1 (stereo not drawn)	?	-60%	4%	-21%
Cc1cccc2sc(N(CCCN(C)C)C(=O)c3sc4ccccc4c3Cl)nc12	-25%	6%	-15%	?
CC(C)c1ccccc1-n1c(-c2cccnc2)n[nH]c1=S	?	4%	1%	-36%
COc1ccc(C(c2nnnn2C(C)(C)C)N2CCN(c3nc4ccccc4s3)CC2)cc1OC (stereo not drawn)	5.2µM*	1%	19%	?
COc1cc(CN2CCN(CCCc3ccccc3)C(CCO)C2)cc(OC)c1O (stereo not drawn)	-6%	18%	-5%	-65%
CC1CCN(S(=O)(=O)c2ccc(C(=O)Nc3ncccc3O)cc2)CC1	?	16%	6%	5.2µM*
CCC[C@H](CN[C@@H](CNC)[C@H](C)CC)NCCc1cc(C(F)(F)F)cc(C(F)(F)F)c1	4.1µM*	-4%	-9%	2.1µM*
CC(C)c1ccc(NC(=O)C2CCN(S(=O)(=O)c3ccc4c(c3)NC(=O)CO4)CC2)cc1	?	14%	4%	7%
COc1cc(C2CC(=O)N(c3ccc(C)cc3)C(=O)C2)cc(OC)c1OC	?	-4%	3%	-1%
CC(C)[C@@H](C(=O)O)N1C(=O)c2ccccc2C1=O	nt	-3%	nt	nt
Cc1cc[n+](-c2[nH]c(=O)sc2/C=N/N=C(\[O-])c2ccncc2)cc1	13%	-4%	7%	?
O=S(=O)(Nc1nc2ccccc2nc1-[n+]1cccc(N=C([O-])c2ccccc2Cl)c1)c1ccccc1	8.3µM*	-1%	0%	8.3µM*
c1cnc2ccc(C(c3nnnn3C3CCCC3)N3CCN(c4nc5ccccc5s4)CC3)cc2c1 (stereo not drawn)	5.2µM*	?	3%	1%
CCOc1ccc(OCC)c(NC(=O)CSc2nc3c(c(=O)n(C)c(=O)n3C)n2C(C)C)c1	4.1µM*	-36%	-3%	3.3µM*
N#CCCN1CCN(C(CNS(=O)(=O)c2ccc(Cl)cc2)c2ccccc2)CC1 (stereo not drawn)	-18%	-13%	-2%	5.2µM*
COc1ccc(S(=O)(=O)N(CC(=O)NCc2ccco2)c2ccccc2OC)cc1	?	7%	-13%	1%
CC12CCC(C(=O)O)(C/C1=N\O)C2(C)C (stereo not drawn)	7%	18%	11µM*!	7%
Cc1[nH]c(C)c2c(=O)n(Cc3ccc(Cl)cc3)ncc12	12µM*	7%	1%	?
Cc1ccccc1C(=O)NNC(=O)/C=C/c1ccccc1	30%	nt	-1%	-6%
Cc1ccc(C(=O)N[C@H](C(=O)OCC(=O)NC2CCS(=O)(=O)C2)C(C)C)cc1 (stereo partly drawn)	17%	12%	6%	35%
O=C(NC1CCCC1)C(c1ccc(N2CCOCC2)cc1)N(Cc1ccccc1)C(=O)c1ccco1 (stereo not drawn)	15µM*	-8%	4%	nt
CCOc1ccc(N2Cc3ccccc3C2)cc1	?	-9%	-1%	7.4µM*
Cc1ccc(CNC(=O)CN(Cc2cccs2)C(=O)C2(C)CC(=O)N=C3C=CC=CN32)cc1 (stereo not drawn)	11%	8%	3%	1.7µM*
CCOc1ccc(S(=O)(=O)N2CCN(C(=O)c3cc(S(=O)(=O)N4CCOCC4)ccc3C)CC2)cc1	8.3µM*	nt	-9%	3.7µM*
Cn1c(=O)[nH]c(=O)c2c1nc(N1CCN(c3cccc(Cl)c3)CC1)n2CCCc1ccccc1	15%	-2%	3%	-22%
